Measured values published in PubChem BioAssay (EPA / NIEHS).
The source made the active and inactive calls. The calls were made as follows: active = hit-call score of the fitted dose curve at least 0.9, where 1 is the maximum; inactive = score below 0.9.

Tests used:
[1] = ATG_CRE_CIS: Attagene CIS-FACTORIAL HepG2 Assay for human cAMP Responsive Element (CRE) binding protein 3 (AID 2282926); conditions: HepG2 CRE cis-reporter, Attagene multiplexed mRNA; actives raise or lower the signal
Procedure, shortened: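 Assay format: transient reporter transfection of HepG2, 24 h treatment, total RNA isolation with DNase I step. Reporter abundance read by fluorescence after PCR and capillary separation; DMSO-normalised gain or loss fitting.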

[2] = molecular target: CCAAT/enhancer-binding protein beta (Homo sapiens) (UniProt P17676); test: ATG_C_EBP_CIS: Attagene CIS-FACTORIAL HepG2 Assay for human CCAAT/Enhancer Binding Protein (C/EBP) beta (AID 2282927); conditions: HepG2 Attagene cis-factorial transcription factor reporter; actives raise or lower the signal
Procedure, shortened: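 HepG2 transiently transfected with multiplexed reporter units under cis-regulatory promoters reporting endogenous C/EBPb activity. After 24 h exposure, reporter mRNA assayed by RT-PCR, fluorescent labelling, HpaI digestion and capillary electrophoresis; bidirectional fitting versus DMSO.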

[3] = ATG_CMV_CIS: Attagene CIS-FACTORIAL HepG2 Assay for human CMV (Internal Marker) (AID 2282928); conditions: HepG2 CMV promoter reporter, transcription factor profiling; actives raise or lower the signal;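 also: endpoint acts as a background internal control marker rather than a target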
Procedure, shortened: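 Bidirectional fits against DMSO are applied to reporter mRNA, read by RT-PCR with capillary electrophoresis, from HepG2 cells exposed 24 h. The endpoint serves as an internal CMV background marker within the cis-factorial reporter panel.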

[4] = ATG_DR4_LXR_CIS: Attagene CIS-FACTORIAL HepG2 Assay for human Liver X Receptor (LXR), DR4 submotif (AID 2282929); conditions: HepG2 Attagene DR4 cis-reporter, mRNA transcription; actives raise or lower the signal
Procedure, shortened: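 HepG2, transient MRTU transfection, cis-element (DR4) promoter; 24 h compound exposure; total RNA → oligo(dT) RT → PCR → 6-FAM primer extension → HpaI cut → CE. Gain/loss vs DMSO, bidirectional fit.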

[5] = molecular target: Aryl hydrocarbon receptor (Homo sapiens) (UniProt P35869); test: ATG_Ahr_CIS: Attagene CIS-FACTORIAL HepG2 Assay for human Aryl Hydrocarbon Receptor (Ahr) (AID 2282930); conditions: HepG2 AhR cis-factorial reporter transcription; actives raise or lower the signal
Procedure, shortened: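 HepG2 cells transiently transfected with cis-element-driven multiplexed reporter units; endogenous AhR activity read as reporter mRNA 24 h after dosing, via RT-PCR, 6-FAM labelling, HpaI digestion and capillary electrophoresis. Bidirectional fit relative to DMSO.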

[6] = ATG_AP_1_CIS: Attagene CIS-FACTORIAL HepG2 Assay for human Activator Protein 1 (AP-1) (AID 2282931); conditions: HepG2 Attagene cis-factorial AP-1 reporter mRNA; actives raise or lower the signal
Procedure, shortened: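 Transient MRTU transfection of HepG2 → 24 h chemical treatment → RNA isolation, RT-PCR, 6-FAM labelling, HpaI digest → capillary electrophoresis. Fit: bidirectional, DMSO negative control.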

[7] = ATG_AP_2_CIS: Attagene CIS-FACTORIAL HepG2 Assay for human Activator Protein 2 (AP-2) (AID 2282932); conditions: HepG2 AP-2 cis-reporter, Attagene transcription factor profiling; actives raise or lower the signal
Procedure, shortened: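 Liver-derived HepG2 line, cis-reporter system measuring endogenous factors; 24 h dosing; reporter mRNA detected by fluorescent RT-PCR and capillary electrophoresis.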

[8] = ATG_BRE_CIS: Attagene CIS-FACTORIAL HepG2 Assay for human Bone Morphogenetic Protein (BMP) Response Element (BRE) (AID 2282933); conditions: HepG2 BMP response element reporter, Attagene transcription factor profiling; actives raise or lower the signal
Procedure, shortened: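 Fluorescence-labelled reporter cDNA fragments, separated by capillary electrophoresis, gave the signal for this component of a 52-readout multiplex. HepG2 cells were transfected, exposed to chemicals for 24 h, and compared with DMSO using bidirectional fitting.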

[9] = molecular target: Transcription factor E2F1 (Homo sapiens) (UniProt Q01094); test: ATG_E2F_CIS: Attagene CIS-FACTORIAL HepG2 Assay for human E2F Transcription Factor 1 (AID 2282935); conditions: HepG2 Attagene cis-reporter, E2F reporter RNA transcripts; actives raise or lower the signal
Procedure, shortened: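 Liver-derived HepG2 cells expressing transfected promoter-driven reporter units received test chemical for 24 hours. Signal gains or losses were fitted bidirectionally against DMSO.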

[10] = ATG_E_Box_CIS: Attagene CIS-FACTORIAL HepG2 Assay for human Enhancer Box (E-box) (AID 2282936); conditions: HepG2 E-box cis-reporter transcription, actives raise or lower the signal
Procedure, shortened: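 In this cell-based setup, HepG2 cells bearing transfected promoter-driven reporter units were exposed to chemicals for 24 h; reporter transcripts were amplified, 6-FAM-labelled, cut with HpaI and sized by capillary electrophoresis.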

[11] = ATG_M_61_CIS: Attagene CIS-FACTORIAL HepG2 Assay for M61 Transcription Factor (Internal Marker) (AID 2282937); conditions: HepG2 Attagene CIS-FACTORIAL M61 internal marker reporter; actives raise or lower the signal
Procedure, shortened: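 Human liver HepG2, transient MRTU transfection (cis promoter elements), 24 h compound. Total RNA → oligo(dT) RT → PCR → FAM label → HpaI → CE. Internal background marker; bidirectional fitting, DMSO = baseline.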

[12] = ATG_EGR_CIS: Attagene CIS-FACTORIAL HepG2 Assay for human Early Growth Response 1 (EGR1) (AID 2282938); conditions: HepG2 Attagene CIS-FACTORIAL EGR reporter mRNA; actives raise or lower the signal
Procedure, shortened: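 Transient transfection of human HepG2 with multiple cis-regulated reporter units, chemical exposure 24 h, total RNA isolated. Reverse transcription, PCR, fluorescent labelling and capillary electrophoresis quantify reporter transcripts; activity fitted bidirectionally against DMSO.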

[13] = ATG_M_19_CIS: Attagene CIS-FACTORIAL HepG2 Assay for M19 Transcription Factor (Internal Marker) (AID 2282939); conditions: HepG2 Attagene CIS-FACTORIAL M19 internal marker reporter; actives raise or lower the signal
Procedure, shortened: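 HepG2, MRTU transient transfection, 24 h dosing. Total RNA → RT-PCR → 6-FAM primer extension → HpaI digest → CE fluorescence. Bidirectional curve fit, DMSO negative control.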

[14] = ATG_ERE_CIS: Attagene CIS-FACTORIAL HepG2 Assay for Estrogen Response Element (ERE) (AID 2282940); conditions: HepG2 ERE cis-reporter, Attagene RNA transcript; actives raise or lower the signal
Procedure, shortened: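 After a 24 h chemical treatment, RNA from reporter-transfected HepG2 cells is reverse-transcribed, PCR-amplified and fluorescently labelled. Fragments separated by capillary electrophoresis give reporter signal; DMSO serves as negative control.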

[15] = ATG_Ets_CIS: Attagene CIS-FACTORIAL HepG2 Assay for human Erythroblast Transformation Specific (ETS) (AID 2282941); conditions: HepG2 ETS cis-reporter transcription, actives raise or lower the signal
Procedure, shortened: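 Endogenous transcription factor activity read as reporter mRNA via RT-PCR and capillary electrophoresis, with gain or loss fitted bidirectionally against DMSO. Human HepG2 liver cells, transiently transfected CIS reporter constructs, 24 h exposure.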

[16] = molecular target: Hepatocyte nuclear factor 3-beta (Homo sapiens) (UniProt Q9Y261); test: ATG_FoxA2_CIS: Attagene CIS-FACTORIAL HepG2 Assay for human Forkhead box A2 (FOXA2) (AID 2282942); conditions: HepG2 cis-reporter transcription factor activity, 24 h; actives raise or lower the signal
Procedure, shortened: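 Transient MRTU transfection of HepG2 liver cells; 24 h treatment; total RNA → oligo(dT) RT → PCR → FAM primer extension → HpaI cut → CE. Bidirectional fit vs DMSO.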

[17] = ATG_FoxO_CIS: Attagene CIS-FACTORIAL HepG2 Assay for human Forkhead box O (FoxO) (AID 2282943); conditions: HepG2 Attagene cis-reporter, FoxO element, mRNA; actives raise or lower the signal
Procedure, shortened: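 HepG2 cells transiently transfected with cis-element-driven reporter units report endogenous FoxO activity. After 24 h chemical exposure, reporter mRNA quantified by RT-PCR, fluorescent labeling, HpaI digestion and capillary electrophoresis; bidirectional fit versus DMSO.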

[18] = ATG_GATA_CIS: Attagene CIS-FACTORIAL HepG2 Assay for human GATA Binding Protein (AID 2282944); conditions: HepG2 GATA cis-element reporter, Attagene multiplex mRNA; actives raise or lower the signal
Procedure, shortened: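 Cells: HepG2, transiently transfected with cis-regulated reporter transcription units. Exposure: 24 h. Detection: RT-PCR plus capillary electrophoresis of FAM-labeled fragments. Analysis: bidirectional, DMSO as baseline.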

[19] = ATG_GLI_CIS: Attagene CIS-FACTORIAL HepG2 Assay for human Zinc Finger Protein GLI1 (AID 2282945); conditions: HepG2, Attagene cis-factorial reporter mRNA, GLI element; actives raise or lower the signal
Procedure, shortened: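 Transiently transfected HepG2 cells report endogenous transcription factor activity via cis-element-driven reporter units. After 24 h compound exposure, reporter mRNA was measured by RT-PCR with capillary electrophoresis; bidirectional fitting against DMSO baseline.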

Measured: AC50

Sequence of Transcription factor E2F1 (Homo sapiens) (Q01094 whole entry, looked up): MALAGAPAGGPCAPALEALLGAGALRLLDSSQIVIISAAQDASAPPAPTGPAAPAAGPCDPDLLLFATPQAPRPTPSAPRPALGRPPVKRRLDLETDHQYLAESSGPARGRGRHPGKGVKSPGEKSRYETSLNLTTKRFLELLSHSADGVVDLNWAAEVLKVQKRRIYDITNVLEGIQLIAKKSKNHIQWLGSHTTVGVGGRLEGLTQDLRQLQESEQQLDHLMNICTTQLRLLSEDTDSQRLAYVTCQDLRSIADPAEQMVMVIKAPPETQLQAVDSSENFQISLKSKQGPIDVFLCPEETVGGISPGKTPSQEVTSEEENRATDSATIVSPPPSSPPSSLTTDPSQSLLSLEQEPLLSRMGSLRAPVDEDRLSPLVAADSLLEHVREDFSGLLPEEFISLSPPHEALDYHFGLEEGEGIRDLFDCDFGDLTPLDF
Sequence of Hepatocyte nuclear factor 3-beta (Homo sapiens) (Q9Y261 whole entry, looked up): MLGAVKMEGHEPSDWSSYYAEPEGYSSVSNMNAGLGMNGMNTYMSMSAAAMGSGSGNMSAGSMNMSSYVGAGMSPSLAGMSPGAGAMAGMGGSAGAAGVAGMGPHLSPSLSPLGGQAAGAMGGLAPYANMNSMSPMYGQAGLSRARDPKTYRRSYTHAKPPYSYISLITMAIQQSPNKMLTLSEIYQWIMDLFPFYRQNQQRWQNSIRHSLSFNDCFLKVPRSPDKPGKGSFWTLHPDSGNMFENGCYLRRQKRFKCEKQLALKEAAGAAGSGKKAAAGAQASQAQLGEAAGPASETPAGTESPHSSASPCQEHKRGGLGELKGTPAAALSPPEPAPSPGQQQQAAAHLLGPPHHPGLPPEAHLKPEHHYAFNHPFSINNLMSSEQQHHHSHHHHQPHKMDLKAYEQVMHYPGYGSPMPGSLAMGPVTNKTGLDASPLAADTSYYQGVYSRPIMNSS
Sequence of CCAAT/enhancer-binding protein beta (Homo sapiens) (P17676 whole entry, looked up): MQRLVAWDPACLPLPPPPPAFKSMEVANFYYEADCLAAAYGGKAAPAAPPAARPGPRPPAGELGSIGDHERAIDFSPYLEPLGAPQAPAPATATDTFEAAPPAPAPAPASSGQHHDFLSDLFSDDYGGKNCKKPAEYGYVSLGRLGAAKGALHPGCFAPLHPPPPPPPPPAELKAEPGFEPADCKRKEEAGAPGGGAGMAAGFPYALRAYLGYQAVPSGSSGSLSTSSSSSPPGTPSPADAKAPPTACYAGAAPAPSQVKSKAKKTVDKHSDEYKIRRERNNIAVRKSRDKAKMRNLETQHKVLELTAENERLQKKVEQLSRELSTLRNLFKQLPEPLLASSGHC
Sequence of Aryl hydrocarbon receptor (Homo sapiens) (P35869 whole entry, looked up): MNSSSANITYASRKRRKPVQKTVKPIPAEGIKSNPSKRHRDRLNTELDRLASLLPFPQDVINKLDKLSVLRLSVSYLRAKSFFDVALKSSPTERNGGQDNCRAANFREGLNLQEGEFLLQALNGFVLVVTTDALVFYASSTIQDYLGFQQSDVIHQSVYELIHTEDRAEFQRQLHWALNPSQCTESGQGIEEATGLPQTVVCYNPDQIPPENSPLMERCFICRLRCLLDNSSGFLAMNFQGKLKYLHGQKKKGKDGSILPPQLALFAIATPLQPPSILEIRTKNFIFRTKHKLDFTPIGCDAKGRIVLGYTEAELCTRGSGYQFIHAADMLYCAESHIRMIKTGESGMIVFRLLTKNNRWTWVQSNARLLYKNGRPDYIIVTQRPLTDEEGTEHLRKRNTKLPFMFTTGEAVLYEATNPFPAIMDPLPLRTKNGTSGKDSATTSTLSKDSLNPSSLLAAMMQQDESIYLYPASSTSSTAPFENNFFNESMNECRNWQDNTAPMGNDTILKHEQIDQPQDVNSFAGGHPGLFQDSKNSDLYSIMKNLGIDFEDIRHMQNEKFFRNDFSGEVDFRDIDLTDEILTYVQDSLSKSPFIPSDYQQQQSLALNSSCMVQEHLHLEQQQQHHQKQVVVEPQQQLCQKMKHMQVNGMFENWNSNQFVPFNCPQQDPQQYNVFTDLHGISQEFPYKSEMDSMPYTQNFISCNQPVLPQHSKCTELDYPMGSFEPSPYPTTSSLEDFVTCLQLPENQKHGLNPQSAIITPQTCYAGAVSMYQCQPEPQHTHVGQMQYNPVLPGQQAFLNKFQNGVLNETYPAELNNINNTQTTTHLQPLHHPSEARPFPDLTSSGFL

OCCCCCO
inactive: all assays above

CC(C)(Oc1ccc(CCNC(=O)c2ccc(Cl)cc2)cc1)C(=O)O
inactive: all assays above

CCOC(=S)SSC(=S)OCC
inactive: all assays above

CCC(C)(O)CCC=C(C)C (centres undefined)
inactive: all assays above

C[C@H]1C[C@H]2[C@@H]3CCC4=CC(=O)C=C[C@]4(C)[C@@]3(F)[C@@H](O)C[C@]2(C)[C@@]1(O)C(=O)COP(=O)(O)O
inactive: all assays above

COC(=O)Cc1cccc2ccccc12
inactive: all assays above

OCCOCCOCCOCCO
active: [5] 40.5 µM
inactive: all other assays above

CC(C)C(C)(C)C(C)(C)C(C)(C)S
inactive: all assays above

O=C(OCc1ccccc1)C(=O)OCc1ccccc1
inactive: all assays above

CN1[C@@H]2CC(OC(=O)[C@H](CO)c3ccccc3)C[C@H]1[C@@H]1O[C@@H]12 (some centres undefined)
inactive: all assays above

NC(N)=NC(=O)c1nc(Cl)c(N)nc1N
active: [4] 149 µM
inactive: all other assays above

NCCCN1CCOCC1
inactive: all assays above

OC1C(O)C(O)C(O)C(O)C1O (centres undefined)
active: [5] 70.3 µM
inactive: all other assays above

COC(=O)C1=C(C)NC(C)=C(C(=O)OCCN(C)Cc2ccccc2)C1c1cccc([N+](=O)[O-])c1 (centres undefined)
active: [2] 15.5 µM | [4] 8.22 µM | [7] 26.5 µM | [8] 17.9 µM | [9] 25 µM | [10] 19.4 µM | [19] 99.5 µM
inactive: all other assays above

C=C(C)C(=O)Nc1ccc(Cl)c(Cl)c1
active: [5] 14.9 µM | [8] 79.9 µM | [12] 27.2 µM
inactive: all other assays above

Nc1cc(N)cc(C(=O)O)c1
inactive: all assays above
